Experimental data reported in ChEMBL document CHEMBL1201862, “PubChem BioAssay data set” (2004).
Among all 400,000 compounds or so, about 2,100 (0.53%) were called active. About 14% were inconclusive and are not listed. No rule for the calls is given here. Only a selection was taken, and actives are over-represented in it overall.

molecular target: Ataxin-2 (Homo sapiens) (UniProt Q99700); test: qHTS for Inhibitors of ATXN expression.; assay type: functional
Sequence (Q99700 whole entry): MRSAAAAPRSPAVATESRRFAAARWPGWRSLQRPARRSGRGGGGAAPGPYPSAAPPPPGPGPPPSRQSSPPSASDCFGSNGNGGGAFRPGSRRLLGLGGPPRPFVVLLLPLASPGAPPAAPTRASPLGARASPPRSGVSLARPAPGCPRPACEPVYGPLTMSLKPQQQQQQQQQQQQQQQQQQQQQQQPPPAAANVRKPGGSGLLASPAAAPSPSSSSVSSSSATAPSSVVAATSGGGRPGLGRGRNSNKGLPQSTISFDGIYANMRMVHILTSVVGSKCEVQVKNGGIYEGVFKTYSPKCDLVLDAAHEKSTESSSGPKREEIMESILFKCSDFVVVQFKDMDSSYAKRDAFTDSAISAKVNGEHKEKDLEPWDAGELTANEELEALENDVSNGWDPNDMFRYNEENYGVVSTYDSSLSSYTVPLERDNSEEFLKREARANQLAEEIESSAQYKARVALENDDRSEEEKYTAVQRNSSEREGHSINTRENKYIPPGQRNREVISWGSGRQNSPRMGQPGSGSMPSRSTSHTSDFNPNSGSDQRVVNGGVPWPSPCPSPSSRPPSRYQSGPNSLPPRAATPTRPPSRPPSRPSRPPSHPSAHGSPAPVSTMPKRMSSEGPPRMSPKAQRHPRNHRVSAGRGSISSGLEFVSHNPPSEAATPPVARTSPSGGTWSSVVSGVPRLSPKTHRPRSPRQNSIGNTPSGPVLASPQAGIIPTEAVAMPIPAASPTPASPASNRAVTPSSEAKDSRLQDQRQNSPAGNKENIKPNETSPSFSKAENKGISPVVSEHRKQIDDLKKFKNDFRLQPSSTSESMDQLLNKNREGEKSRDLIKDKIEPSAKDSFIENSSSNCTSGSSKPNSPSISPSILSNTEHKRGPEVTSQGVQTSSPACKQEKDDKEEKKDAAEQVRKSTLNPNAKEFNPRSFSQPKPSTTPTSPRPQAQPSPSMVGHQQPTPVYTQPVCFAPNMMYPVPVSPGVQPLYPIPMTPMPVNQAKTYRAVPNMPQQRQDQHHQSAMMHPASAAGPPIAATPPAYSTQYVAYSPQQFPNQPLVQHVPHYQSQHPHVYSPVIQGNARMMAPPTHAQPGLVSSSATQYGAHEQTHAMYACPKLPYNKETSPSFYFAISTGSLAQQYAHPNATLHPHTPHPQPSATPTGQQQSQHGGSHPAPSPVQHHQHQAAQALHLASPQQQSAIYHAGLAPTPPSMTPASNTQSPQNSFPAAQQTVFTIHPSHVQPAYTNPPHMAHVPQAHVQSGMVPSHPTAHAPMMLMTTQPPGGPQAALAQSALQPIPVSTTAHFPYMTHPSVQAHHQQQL

Structure (SMILES) | Potency
O=C(O)c1cc([N+](=O)[O-])ccc1-c1ccc([N+](=O)[O-])cc1C(=O)O | inactive
COc1ccc(C2C=C(c3ccc(F)cc3)Nc3nc(-c4ccc(Cl)cc4)nn32)cc1 (centres undefined) | inactive
Cn1c(=O)c2c(nc(NCc3ccccc3)n2Cc2ccc(Cl)c(Cl)c2)n(C)c1=O | 35.5 µM (active)
FC(F)(F)c1nnc(-c2ccccc2)nc1Sc1ccccc1 | 39.8 µM (active)
CC1(C)Cc2nc(Cl)c(C(N)=O)cc2CO1 | inactive
COc1ccc(C2C=C(c3ccccc3)Nc3nc(NC(C)=O)nn32)cc1 (centres undefined) | inactive
CC(=O)c1ccccc1NC(=O)COC(=O)c1cc[n+]([O-])cc1 | inactive
Cc1c(CC(=O)NCC(=O)N[C@H](Cc2ccccc2)C(=O)O)c(=O)oc2cc(O)ccc12 | inactive
COC(=O)CS(=O)(=O)c1nnc([C@H](Cc2ccccc2)NC(=O)OC(C)(C)C)o1 | 39.8 µM (active)
OCCNc1nc(-c2ccccc2)c2cc(Cl)ccc2n1 | inactive
COc1ccc(C2CC(c3cccc(C(F)(F)F)c3)=NN2c2ccc(S(N)(=O)=O)cc2)cc1 (centres undefined) | inactive
Oc1ccc(/C=C/c2ccnc3ccccc23)cc1 | inactive
CCCCc1cc(=O)oc2cc(OCC(=O)Nc3cccnc3)c(Cl)cc12 | inactive
CC1(C)CC(=O)C2=C(C1)c1c(ccc3ccccc13)NC2c1ccc(OCC(=O)O)cc1 (centres undefined) | inactive
CCOc1ccccc1NC(=O)c1sc2nc(-c3ccc(OC)cc3)ccc2c1N | inactive
NC(=O)c1nsc(C(=O)N(c2cccc(O)c2)C(C(=O)NC2CCCC2)c2ccc(Cl)cc2)c1N (centres undefined) | inactive
O=C(N/N=C/c1ccc(-c2ccc([N+](=O)[O-])cc2)o1)C(O)c1ccccc1 (centres undefined) | inactive
COc1ccc(C2C=C(c3ccc(Br)cc3)Nc3nc(N4C(=O)CCC4=O)nn32)cc1 (centres undefined) | inactive
Fc1ccc(NC(=S)N2CCSC2c2cccs2)cc1 (centres undefined) | inactive
COc1ccc(N2C(=O)CC(Sc3nnc(-c4ccccc4F)n3C)C2=O)cc1 (centres undefined) | 39.8 µM (active)
CC(C)(C)c1ccc(/C=C2\Oc3c(ccc(O)c3CN3CCN(CCO)CC3)C2=O)cc1 | inactive
CN(CCOc1ccc(Cl)cc1)C(=O)c1ccccc1SCC(=O)N1CCCC1 | inactive

Structure (SMILES) | Potency
C=CC[C@H](CC(=O)N(CCO)Cc1ccccc1)C(=O)N[C@H](COC(=O)[C@@H](CC=C)Cc1ccc(F)cc1)C(C)(C)C | 28.2 µM (active)
COc1cccc(-c2csc(/C(C#N)=C/Nc3cc4oc5ccccc5c4cc3OC)n2)c1 | inactive
Cc1ccc2c(CN(C)Cc3ccccc3)cc(=O)oc2c1C | inactive
COCC(C)NC(=O)c1cc(-c2ccc(O)cc2)on1 (centres undefined) | inactive
COc1cc(/C=N/NC(=O)c2ccccn2)cc2c1OCO2 | inactive
CCOC(=O)N1CCN(c2nc(-c3ccccc3)c3ccccc3n2)CC1 | inactive
COC(=O)c1cc(=O)n(-c2ccc(F)cc2)/c(=N/c2ccc(F)cc2)s1 | 23.8 µM (active)
FC(F)Sc1ccc(NC(=S)N2CCN(c3ccccn3)CC2)cc1 | inactive
COc1ccc(/C=N/NC(=O)c2cc[nH]n2)cc1Cn1nc(C)c([N+](=O)[O-])c1C | inactive
Cc1ccc(-n2nnc3c(=O)n(CC(=O)N4CCOCC4)cnc32)cc1 | inactive
COc1cc(NC(=O)CN2CCN(S(=O)(=O)/C=C/c3ccccc3)CC2)cc(OC)c1OC | inactive
CCOC(=O)c1ccc(N2C(=O)c3[nH]nc(-c4ccc(OC)cc4)c3C2c2cccc(O)c2)cc1 (centres undefined) | 31.6 µM (active)
CSCCC(NC(=O)C1CCCC1)c1nnc2ccccn12 (centres undefined) | inactive
CCc1cc2c(-c3ccccc3)cc(=O)oc2c2c1OCN(Cc1ccc(C)cc1)C2 | inactive
O=C(CC(=O)c1c(F)cccc1Cl)c1ccccc1O | inactive
CC(C)Oc1ccc(C(=O)/C=C2/C(=O)Nc3ccccc32)cc1 | 39.8 µM (active)
COc1cc(C(=O)OC(C)C(=O)NC(=O)NC2CCCCC2)ccc1OC(F)F (centres undefined) | inactive
CC(C)(C)c1ccc(C(=O)CC(Sc2ccc(Cl)cc2)C(=O)O)cc1 (centres undefined) | 39.8 µM (active)
COCCn1c(N)c(C#N)c2nc3ccccc3nc21 | inactive
COc1cccc2sc(Nc3nnc(-c4ccc(F)cc4)o3)nc12 | 31.6 µM (active)
COc1ccc2cc3cc(C(=O)Nc4ccc5c(c4)OCCO5)oc3nc2c1 | 28.2 µM (active)
Cn1c(-c2cc3ccc(OC(=O)C(C)(C)C)cc3oc2=O)nc2ccccc21 | inactive

Structure (SMILES) | Potency
COc1ccc(-n2sc3ccccc3c2=O)cc1 | 22.4 µM (active)
O=C(CCNC(=O)c1ccc([N+](=O)[O-])cc1)Nc1nccs1 | inactive
COCCCn1c(=N)c(C(=O)NC2CCCC2)cc2c(=O)n3cc(C)ccc3nc21 | inactive
NC(=O)c1ccc(Oc2ccc(Cl)cc2)c([N+](=O)[O-])c1 | inactive
O=C(OCC(=O)c1ccc[nH]1)c1cncc(Br)c1 | inactive
CCOC(=O)N1CCC(NC(=O)c2cc(C(=O)Nc3ccc(F)cc3F)ccc2CO)CC1 | inactive
O=C(N/N=C/c1cccc2cccnc12)[C@H]1C[C@@H]1c1ccccc1 | inactive
CCC(C)[C@H](N)C(=O)NC[C@H]1CC[C@H](C(=O)N[C@@H](Cc2ccccc2)C(=O)O)CC1 (some centres undefined) | inactive
CC(=O)Nc1cc(-c2ccc(N3CCN(C)CC3)cc2)cn2c(-c3ccc(F)c(Cl)c3)cnc12 | 35.5 µM (active)
CC(NC(=O)c1ccc2ccccc2n1)c1ccc(S(N)(=O)=O)cc1 (centres undefined) | inactive
COc1ccc(/C=N/Nc2ncnc3sc4c(c23)CCCC4)cc1OC | inactive
Nc1ccc(-c2nc(-c3ccccc3)nc3ccccc23)cc1 | inactive
COc1cccc(C2=CC(c3ccc(OC)c(OC)c3OC)n3ncnc3N2)c1 (centres undefined) | inactive
NS(=O)(=O)c1ccc(CCNS(=O)(=O)c2ccc(Cl)s2)cc1 | inactive
CCOC(=O)C1CCN(C(=O)Nc2ccc3nc(-c4ccco4)c(-c4ccco4)nc3c2)CC1 | inactive
O=C(Cn1nc(C(F)(F)F)c2c1CCCC2)Nc1ccc(Cl)cc1 | 39.8 µM (active)
COc1ccc(NC(=O)c2c(NC(=O)CCC(=O)O)sc3c2CCCCC3)cc1 | inactive
Cn1cc(/C=C/c2cc[n+](C)cc2)c2cc(F)ccc21 | inactive
CCCOc1ccc(CN(CCC#N)C(=S)NC(=O)c2ccccc2)cc1 | 39.8 µM (active)
CCCCCCCCCCOC(=O)Cn1c(COc2ccc(Cl)cc2)[n+](C)c2ccccc21 | 25.1 µM (active)
